# Measurements taken from PubChem BioAssay (NCATS).
# Records with an inconclusive call do not appear. Active and inactive are the calls of the source. Calls come from the whole dose curve; as a rule, active = well fitted cell-killing curve with a large enough effect; inconclusive = small, poorly fitted or top-dose-only effect; inactive = no such curve, though single readings can be large or run the other way. Where a SMILES comes first, the peptide text is derived from it. Bridges are numbered along the chain shown (N, C = ends). [ ]: non-standard residue; d: D form. hArg = N=C(N)NCCCC[C@H](N)C(=O)O; Mpa = O=C(O)CCS
# Test: qHTS of pediatric cancer cell lines to identify multiple opportunities for drug repurposing: Primary screen for NB-EBc1 cells (AID 1347095)
# Settings: NB-EBc1 neuroblastoma viability, CellTiter-Glo luminescence, 48 h; series mostly up to 46 µM
# Description: Drug repurposing or repositioning has been offered as a strategy for drug development in oncology programs. This approach has special potential for childhood cancers and other rare or orphan diseases, where the expected return on new drug development has been a disincentive to pharmaceuticals. […] In this project we exploit the poly-pharmacology of drugs to discover new indications via phenotypic screening of a panel of 19 well-characterized cell lines derived from solid tumors seen in children and adolescents. The goal is to identify approved drugs with previously unrecognized anticancer properties that has the potential to reveal new mechanisms and biological processes involved in carcinogenesis or drug resistance. We employed a titration-based paradigm (quantitative high-throughput screening or qHTS), where all compounds were tested at multiple concentrations for their effect on cell viability. Concentration-response curves (CRCs) were derived directly from the primary screen, and both potency and efficacy values were used to identify compounds with robust bioactivity profiles. We screened the NIH Chemical Genomics Center (NCGC) Pharmaceutical Collection (NPC) and Mechanism Interrogation Plate (MIPE) small molecule collections of approved and investigational compounds against these cell lines; and measured metabolically active cells after 48 hours of compound treatment as a proxy for cell viability. […] Assay Submitter: Nathalia J. Martinez, National Center for Advancing Translational Sciences, National Institutes of Health, Rockville, MD, USA; email: natalia.martinez@nih.gov Shen, M et al. Quantitative high-throughput phenotypic screening of pediatric cancer cell lines identifies multiple opportunities for drug repurposing. Oncotarget 2017 Dec 19;9(4):4758-4772. PMID 29435139.
# The cells were obtained from University of North Carolina (UNC), Pediatric Preclinical Testing Program (PPT), and Coriell Institute (CI). qHTS cell viability assay: Cells were assayed in growth media at a density of 500-1,000 cells/well. Five microliters of cells were dispensed into 1,536-well, white, solid-bottom, TC-treated plates (Greiner Bio One) using a multidrop dispenser and incubated at 37 degrees C, 5% CO2, under a humidified atmosphere for 5 hours. Twenty-three nanoliters of compounds and controls (neutral control DMSO or positive control bortezomib at final concentration of 2.3 µM) were subsequently transferred by Kalypsys pintool. For primary screens, the MIPE collection was tested at 11-point dilutions (final concentrations range from 0.78 nM to 46 µM) and the NPC collection at 8-point dilutions (final concentrations range from 0.59 nM to 46 µM). Compounds tested in follow-up screens were assayed at 11-point dilutions. Cells were incubated for 48 hours, followed by addition of 3 µL of CellTiter-Glo (Promega). After a 15 min incubation at room temperature, samples were analyzed for luminescence intensity using a ViewLux High-throughput CCD imager equipped with clear filters.
row,SMILES,outcome
1,CC(O)CCCCn1c(=O)c2c(ncn2C)n(C)c1=O (stereo not given),inactive
2,O=C(O)c1ccc[n+]([O-])c1,inactive
3,C[C@H]1COc2c(C3(N)CC3)c(F)cc3c(=O)c(C(=O)O)cn1c23,inactive
4,C[N+](C)(C)CC[N+]1(C)Cc2c(Cl)c(Cl)c(Cl)c(Cl)c2C1,inactive
5,CCN(CC)C(=O)c1cccc(C)c1,inactive
6,CCN(CC)CCOC(=O)C(c1ccccc1)c1ccccc1,inactive
7,COc1ccc(NS(=O)(=O)c2ccc(N)cc2)nn1,inactive
8,CC[N+](CC)(CC(=O)Nc1c(C)cccc1C)Cc1ccccc1,inactive
9,CC(=O)NS(=O)(=O)c1ccc(N)cc1,inactive
10,CC(N)CCCC(C)(C)O (stereo not given),inactive
11,C=CCOc1ccccc1OCC(O)CNC(C)C (stereo not given),inactive
12,Cc1cccc(Nc2ccccc2C(=O)O)c1C,inactive
13,CCN[C@H]1CN(CCCOC)S(=O)(=O)c2sc(S(N)(=O)=O)cc21,inactive
14,CCCCCCCCCCC(CO)CCCCCCCC (stereo not given),inactive
15,CN[C@@H]1[C@@H](O)[C@@H](O[C@@H]2[C@H](O)[C@H](O[C@H]3OC(CN)=CC[C@H]3N)[C@@H](N)C[C@H]2N)OCC1(C)O (stereo not given in full),inactive
16,NC(=O)CCCCC1CCSS1 (stereo not given),inactive
17,NC(=O)[C@@H]1CSSCCC(=O)N[C@@H](CCCCN=C(N)N)C(=O)NCC(=O)N[C@@H](CC(=O)O)C(=O)N[C@@H](Cc2c[nH]c3ccccc23)C(=O)N2CCC[C@H]2C(=O)N1 ([Mpa][hArg]GDWPC-NH2; disulfide 1-7),inactive
18,CC(C)(C)NCC(O)COc1cccc2c1CCC(=O)N2 (stereo not given),inactive
19,Cc1cc(C)c(NC(=O)CN(CC(=O)O)CC(=O)O)c(C)c1Br,inactive
20,Nc1ncnc(Nc2ccccc2)n1,inactive

row,SMILES,outcome
1,NNc1nnc(NN)c2ccccc12,inactive
2,CCN1CC(CCN2CCOCC2)C(c2ccccc2)(c2ccccc2)C1=O (stereo not given),inactive
3,OCC(O)CS (stereo not given),inactive
4,CCc1cccc(CC)c1NC(=O)CN(CC(=O)O)CC(=O)O,inactive
5,O=c1[nH]c(=O)c2ccccc2o1,inactive
6,O=C(Cn1ccnc1[N+](=O)[O-])NCc1ccccc1,inactive
7,Nc1ccc(C(=O)Oc2ccccc2)c(O)c1,inactive
8,CC1(C)[C@@H](OC(=O)CCC(=O)O)CC[C@]2(C)[C@H]3C(=O)C=C4[C@@H]5C[C@@](C)(C(=O)O)CC[C@]5(C)CC[C@@]4(C)[C@]3(C)CC[C@@H]12,inactive
9,Cc1ccc(S(=O)(=O)NC(=O)NC2CCCCCCC2)cc1,inactive
10,CCCCCCCC(=O)OCC(O)CO (stereo not given),inactive
11,CC(=O)NCc1c(I)c(NC(C)=O)c(I)c(C(=O)O)c1I,inactive
12,CC1CCc2cc(F)cc3c(=O)c(C(=O)O)cn1c23 (stereo not given),inactive
13,NC(=O)CC[C@@H](N)C(=O)O,inactive
14,C=CCN1C[C@H](C(=O)N(CCCN(C)C)C(=O)NCC)C[C@@H]2c3cccc4[nH]cc(c34)C[C@H]21,inactive
15,O=C(CCBr)N1CCN(C(=O)CCBr)CC1,inactive
16,CC[N+](C)(CC)CCOC(=O)C1c2ccccc2Oc2ccccc21,inactive
17,O=C(O)Cc1cn(-c2ccccc2)nc1-c1ccc(Cl)cc1,inactive
18,CCC(C)(CN(C)C)OC(=O)c1ccccc1 (stereo not given),inactive
19,Nc1c2c(nc3c1CCC3)CCCC2,inactive
20,COc1ccccc1OCC(O)CO (stereo not given),inactive
